Results published in PubChem BioAssay (Tox21).
Records with an inconclusive call do not appear. Activity calls are given as the source filed them. Unless noted, calls come from the whole dose curve; as a rule, active = well fitted curve in the direction sought with a large enough effect in the repeat runs; inconclusive = weak or mixed curves; inactive = no such curve, though single readings can be large; an effect the other way counts as inactive or inconclusive.

Experiments:
[1] = qHTS RealTime-Glo MT Cell Viability Assay in HEK293 cells - 24 hour (AID 1224886); note: top concentration of the series differs between compounds; nearly all actives have a fitted effect of over 50% in size
In short: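 Assay medium contained NanoLuc luciferase plus cell-permeant prosubstrate, added with HEK293 cells at 600 cells/well. After 5 h at 37 C/5% CO2 compounds were added; plates stayed at 37 C for 40 h with serial luminescence reads.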

[2] = qHTS RealTime-Glo MT Cell Viability Assay in HEK293 cells - 8 hour (AID 1224887); note: top concentration of the series differs between compounds; nearly all actives have a fitted effect of over 50% in size
In short: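 Luminescence, which tracks viable cell number through reduction of the prosubstrate to a NanoLuc substrate, was read over continuous 37 C culture. Cells (600/well) were premixed with reagent and rested 5 h before 23 nL of compound in DMSO was pinned.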

[3] = A CellTox Green Cytotoxicity Assay to monitor cytotoxicity in HEK293 cells - 16 hour (AID 1224888); note: nearly all actives have a fitted effect of over 35% in size
In short: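 Fluorescence from a DNA-binding dye excluded by viable cells was measured repeatedly in the same HEK293 wells (600 cells/well) during continuous compound exposure at 37 C. Each assay gives one read point: 0, 8, 16, 24, 32 or 40 h.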

[4] = qHTS RealTime-Glo MT Cell Viability Assay in HepG2 cells - 0 hour (AID 1224889); note: nearly all actives have a fitted effect of over 50% in size
In short: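 qHTS, HepG2, 600 cells/well, RealTime-Glo (NanoLuc + prosubstrate) added with cells; 5 h preincubation; DMSO compound addition; 37 C; luminescence at 0/8/16/24/32/40 h.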

[5] = A CellTox Green Cytotoxicity Assay to monitor cytotoxicity in HepG2 cells - 8 hour (AID 1224890); note: nearly all actives have a fitted effect of over 45% in size
In short: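 Real-time cytotoxicity: fluorescence of a cell-impermeant cyanine dye binding DNA of dead HepG2 cells, measured repeatedly (0–40 h) during compound exposure at 37 C. Cells seeded 600/well with reagent, dosed after 5 h.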

[6] = qHTS assay to identify small molecule antagonists of the estrogen receptor alpha (ER-alpha) signaling pathway using the BG1 cell line in the presence of 0.1 nM 17-beta-estradiol - cell viability counter screen (AID 1259241); note: nearly all actives have a fitted effect of over 40% in size
In short: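 VM7Luc4E2, 4,000 cells/well, phenol red-free medium + 10% charcoal-stripped FBS; 24 hr plating; cpd + 0.1 nM E2 final, 22 hr 37C/5% CO2; CellTiter-Fluor 30 min, fluorescence.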

[7] = qHTS assay to identify small molecule antagonists of the androgen receptor (AR) signaling pathway using the MDA cell line in the presence of 0.5 nM R1881 - cell viability counter screen (AID 1259242); note: nearly all actives have a fitted effect of over 45% in size
In short: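 Live-cell protease activity was measured by CellTiter-Fluor fluorescence after 30 min. Before that, MDA-kb2 MMTV-luciferase cells had 16 hr at 37C without CO2, exposed to test compounds and 0.5 nM R1881 final.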

[8] = biological target: Estrogen receptor (Homo sapiens) (UniProt P03372); experiment: qHTS assay to identify small molecule antagonists of the estrogen receptor alpha (ER-alpha) signaling pathway using the BG1 cell line in the presence of 0.1 nM 17-beta-estradiol (AID 1259244); note: nearly all actives have a fitted effect of over 50% in size
Sequence of Estrogen receptor (Homo sapiens) (P03372 whole entry, looked up): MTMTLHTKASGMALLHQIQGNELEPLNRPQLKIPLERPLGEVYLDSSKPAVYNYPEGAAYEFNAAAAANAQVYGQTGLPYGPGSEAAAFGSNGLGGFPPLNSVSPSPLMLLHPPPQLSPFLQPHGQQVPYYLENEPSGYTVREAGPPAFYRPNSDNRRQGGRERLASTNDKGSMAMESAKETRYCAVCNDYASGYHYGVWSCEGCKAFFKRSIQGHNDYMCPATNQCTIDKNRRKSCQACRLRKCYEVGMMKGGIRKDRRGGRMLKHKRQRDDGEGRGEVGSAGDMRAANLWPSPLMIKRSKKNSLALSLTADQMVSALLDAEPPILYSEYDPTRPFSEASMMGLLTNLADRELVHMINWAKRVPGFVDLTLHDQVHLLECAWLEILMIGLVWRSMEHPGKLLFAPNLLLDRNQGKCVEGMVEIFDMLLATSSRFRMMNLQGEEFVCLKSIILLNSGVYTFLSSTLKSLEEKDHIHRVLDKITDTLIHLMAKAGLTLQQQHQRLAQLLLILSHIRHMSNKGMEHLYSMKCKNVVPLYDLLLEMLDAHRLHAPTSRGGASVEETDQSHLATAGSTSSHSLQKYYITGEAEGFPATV
In short: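 Luciferase luminescence (ONE-Glo, 30 min at room temperature) was read after 22 hr at 37C exposure to compounds plus 17beta-estradiol at 0.1 nM final. Cells were VM7Luc4E2 with endogenous ER-alpha and an ERE-driven luciferase, pre-cultured 5 days in hormone-depleted medium.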

[9] = qHTS assay to identify small molecule HDAC inhibitors (AID 1259364); note: top concentration of the series differs between compounds; nearly all actives have a fitted effect of over 45% in size
In short: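 Luminescence read after 30 min room-temperature HDAC-Glo incubation measures cellular class I/II HDAC activity. Compounds were applied for 2 hr at 37 C to HCT-116 wild-type cells seeded the day before.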

[10] = qHTS assay to identify small molecule HDAC inhibitors - cell viability counter screen (AID 1259365)
In short: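 Luminescence from CellTiter-Glo, developed 30min at room temperature, reports viability of wild-type HCT-116 cells treated 2hr with compounds at 37 C and 5% CO2 after overnight plating.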

[11] = qHTS assay to identify small molecule agonists of the sonic hedgehog signaling (Shh) pathway - cell viability counter screen (AID 1259366); note: nearly all actives have a fitted effect of over 50% in size
In short: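 Cytotoxicity counter screen run in the same wells as the Shh reporter assay. NIH/3T3 cells carrying a Gli1 response element–driven luciferase were treated with DMSO-dissolved compounds for 24hr, and live-cell protease activity was measured with CellTiter-Fluor.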

[12] = qHTS assay to identify small molecule antagonists of the sonic hedgehog signaling (Shh) pathway - cell viability counter screen (AID 1259367); note: nearly all actives have a fitted effect of over 55% in size
In short: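 Viability was read by CellTiter-Fluor fluorescence in the same wells, reagent added 23 hr into compound treatment and incubated 1 hr at 37C. The 3T3 Gli1-Luc reporter cells (2,000/well) received conditioned medium after compound and ran 24 hr.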

[13] = qHTS assay to identify small molecule agonists of the sonic hedgehog signaling (Shh) pathway (AID 1259368; calls by dose curve;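 note: NIH/3T3-derived 3T3Gli1-Luc cells carrying a stable Gli1-driven firefly luciferase reporter; series mostly up to about 92 µM; nearly all actives have a fitted effect of over 15% in size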)
In short: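 Luminescence was read after 30 min at room temperature with luciferase reagent. Before that, 3T3Gli1-Luc cells (NIH/3T3 clone, stable Gli1-Luc reporter; 2,000/well) were exposed to compounds for 24 hr at 37C, 5% CO2, compounds being added 4 hr post-plating.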

[14] = qHTS assay to identify small molecule antagonists of the sonic hedgehog signaling (Shh) pathway (AID 1259369; calls by dose curve; note: nearly all actives have a fitted effect of over 45% in size)
In short: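 Antagonist mode: compound added to 3T3 Gli1-Luc cells followed by conditioned-medium stimulation, 24 h at 37 C, 5% CO2. Inhibition taken as loss of Gli1-driven luciferase luminescence.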

[15] = biological target: Estrogen receptor beta (Homo sapiens) (UniProt Q92731); experiment: qHTS assay to identify small molecule agonists of the estrogen receptor beta (ER-beta) signaling pathway (AID 1259377; active = well fitted activation curve with a large enough effect in the signal ratio in the repeat runs, not every such curve was filed as active; the % refers to the signal ratio)
Sequence of Estrogen receptor beta (Homo sapiens) (Q92731 whole entry, looked up): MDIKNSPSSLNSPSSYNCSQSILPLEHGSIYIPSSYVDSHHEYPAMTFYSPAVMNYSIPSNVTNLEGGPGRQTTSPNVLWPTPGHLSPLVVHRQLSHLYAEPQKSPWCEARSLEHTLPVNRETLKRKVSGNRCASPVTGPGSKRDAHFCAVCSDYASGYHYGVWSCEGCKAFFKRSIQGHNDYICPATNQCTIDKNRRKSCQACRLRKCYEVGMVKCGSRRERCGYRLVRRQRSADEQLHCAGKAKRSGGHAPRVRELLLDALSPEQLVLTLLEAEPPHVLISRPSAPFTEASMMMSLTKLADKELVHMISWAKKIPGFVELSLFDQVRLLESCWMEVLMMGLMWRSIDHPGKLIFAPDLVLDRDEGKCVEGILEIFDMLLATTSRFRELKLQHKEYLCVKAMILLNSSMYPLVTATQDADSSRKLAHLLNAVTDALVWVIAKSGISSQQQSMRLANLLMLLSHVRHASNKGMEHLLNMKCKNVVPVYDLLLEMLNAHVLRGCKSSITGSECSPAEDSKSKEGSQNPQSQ
In short: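 HEK293T ER-beta-UAS-bla; 2% charcoal-stripped FBS; cells pre-incubated 6 hr, compound 16 hr, 37C/5% CO2; LiveBLAzer B/G FRET substrate 2 h RT; fluorescence intensity read.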

[16] = biological target: Estrogen receptor beta (Homo sapiens) (UniProt Q92731); experiment: qHTS assay to identify small molecule antagonists of the estrogen receptor beta (ER-beta) signaling pathway (AID 1259378; active = well fitted inhibition curve with a large enough effect in the signal ratio in the repeat runs, not every such curve was filed as active; the % refers to the signal ratio)
In short: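 Antagonist mode: compounds added to beta-lactamase reporter HEK293T ER-beta-UAS cells stimulated with E2 (1nM final), 16 hr at 37C. LiveBLAzer B/G FRET substrate, 2 hours room temperature, fluorescence read-out.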

[17] = qHTS assay to identify small molecule agonists of the androgen receptor (AR) signaling pathway in the presence of an antagonist - cell viability counter screen (AID 1259379);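 note: MDA-kb2 human breast cancer cells carrying an MMTV luciferase reporter; series mostly up to about 92 µM; nearly all actives have a fitted effect of over 25% in size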
In short: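 Cytotoxicity counter-screen run in the same wells as the nilutamide-challenged (3.0 µM final) AR agonist assay in MDA-kb2 cells. Compounds tested at 15 concentrations for 16 h, 37 °C without CO2; CellTiter-Fluor fluorescence read.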

[18] = qHTS assay to identify small molecule agonists of the estrogen receptor beta (ER-beta) signaling pathway - cell viability counter screen (AID 1259380); note: nearly all actives have a fitted effect of over 30% in size
In short: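 Cell viability counter screen: CellTiter-Glo luminescence (30 min, room temperature) measured in the same wells as the beta-lactamase readout, after 16 hr compound exposure at 37C of ER-beta-bla HEK293T cells in 2% charcoal-stripped FBS medium.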

[19] = biological target: Androgen receptor (Homo sapiens) (UniProt P10275); experiment: qHTS assay to identify small molecule antagonists of the androgen receptor (AR) signaling pathway using the MDA cell line in the presence of 0.5 nM R1881 (AID 1259243); note: nearly all actives have a fitted effect of over 50% in size
Sequence of Androgen receptor (Homo sapiens) (P10275 whole entry, looked up): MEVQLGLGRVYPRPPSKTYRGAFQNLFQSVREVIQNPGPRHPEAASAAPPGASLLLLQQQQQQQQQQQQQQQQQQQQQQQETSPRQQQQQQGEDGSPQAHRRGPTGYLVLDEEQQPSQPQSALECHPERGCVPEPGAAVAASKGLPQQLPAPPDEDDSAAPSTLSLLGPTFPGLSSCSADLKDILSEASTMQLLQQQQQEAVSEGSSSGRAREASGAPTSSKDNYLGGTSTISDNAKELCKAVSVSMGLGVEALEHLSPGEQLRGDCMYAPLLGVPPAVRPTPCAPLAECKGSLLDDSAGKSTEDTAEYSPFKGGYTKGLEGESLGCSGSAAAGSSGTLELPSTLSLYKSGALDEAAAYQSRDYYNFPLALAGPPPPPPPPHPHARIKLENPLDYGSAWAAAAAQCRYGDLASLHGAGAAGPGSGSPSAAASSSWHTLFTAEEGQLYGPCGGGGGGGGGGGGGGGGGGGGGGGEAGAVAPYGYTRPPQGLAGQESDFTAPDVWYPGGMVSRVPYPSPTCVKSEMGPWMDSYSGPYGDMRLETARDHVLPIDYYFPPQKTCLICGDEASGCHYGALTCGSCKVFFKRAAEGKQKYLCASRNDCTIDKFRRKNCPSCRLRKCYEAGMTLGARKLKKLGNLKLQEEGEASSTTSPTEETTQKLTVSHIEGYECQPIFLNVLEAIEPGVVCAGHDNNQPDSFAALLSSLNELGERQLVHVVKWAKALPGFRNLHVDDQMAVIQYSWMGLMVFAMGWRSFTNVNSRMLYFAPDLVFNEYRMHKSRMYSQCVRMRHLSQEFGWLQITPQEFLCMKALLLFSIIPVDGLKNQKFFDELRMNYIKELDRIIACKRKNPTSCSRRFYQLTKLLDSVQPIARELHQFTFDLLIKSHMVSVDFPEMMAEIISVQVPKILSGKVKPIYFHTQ
In short: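 Luminescent reporter readout (ONE-Glo, 30 min, room temperature) after 16 hr co-treatment of MDA-kb2 cells with test compounds and 0.5 nM R1881 final, at 37C without CO2. The MMTV-driven luciferase responds to both AR and GR.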

[20] = qHTS assay to identify small molecule phospholipidosis (PLD) inducers (AID 1259344; active = well fitted curve in the direction sought with a large enough effect; an effect the other way counts as inactive or inconclusive)
In short: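 Phospholipid accumulation was scored by imaging: fixed, Hoechst-counterstained HepG2 cells stained with LipidTOX Red after 24 h compound exposure at 37 C. Read-outs were pit count and pit intensity per well or per cell, with amiodarone and DMSO controls.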
% is set by controls: 0 for no effect and ±100 for the full control effect.

CCCCOCCOC(=O)COc1ccc(Cl)cc1Cl
inactive: Potency [1] | Potency [2] | Potency [3] | Potency [4] | Potency [5] | outcome [6] | outcome [7] | outcome [8] | Potency [9] | outcome [10] | outcome [11] | outcome [12] | outcome [13] | Potency [14] | Potency [15] | Potency [16] | outcome [17] | outcome [18]

CC(S)C(C)S (stereo unspecified)
inactive: Potency [1] | Potency [2] | Potency [3] | Potency [4] | Potency [5] | outcome [6] | outcome [7] | Potency [19] | outcome [8] | Potency [9] | outcome [11] | outcome [12] | outcome [13] | Potency [14] | outcome [17] | outcome [18]

CC1=C(C(=O)O)N2C(=O)[C@@H](NC(=O)[C@H](N)C3=CCC=CC3)[C@H]2SC1
inactive: Potency [1] | Potency [2] | Potency [3] | Potency [4] | Potency [5] | outcome [6] | outcome [7] | outcome [8] | PLD induction [20] 0.229% [at 7.66 µM] | Potency [9] | outcome [10] | outcome [11] | outcome [12] | Potency [14] | outcome [17] | outcome [18]

O=C(Cn1ccnc1[N+](=O)[O-])NCc1ccccc1
inactive: Potency [1] | Potency [2] | Potency [3] | Potency [4] | Potency [5] | outcome [6] | outcome [7] | outcome [8] | outcome [20] | Potency [9] | outcome [10] | outcome [11] | outcome [12] | outcome [13] | Potency [14] | Potency [15] | Potency [16] | outcome [17] | outcome [18]

CCCCC1CCC(O)CC1 (stereo unspecified)
inactive: Potency [1] | Potency [2] | Potency [3] | Potency [4] | Potency [5] | outcome [6] | outcome [7] | Potency [19] | Potency [9] | outcome [10] | outcome [11] | outcome [12] | outcome [13] | Potency [14] | outcome [17] | outcome [18]

CC1c2ccccc2CN1NC(=O)c1ccc(Cl)c(S(N)(=O)=O)c1 (stereo unspecified)
inactive: Potency [1] | Potency [2] | Potency [3] | Potency [4] | Potency [5] | outcome [6] | outcome [7] | outcome [8] | PLD induction [20] -1.83% [at 1.53 µM] | Potency [9] | outcome [10] | outcome [11] | outcome [12] | Potency [14] | Potency [15] | Potency [16] | outcome [17] | outcome [18]

O=C(CCCCC(=O)Nc1c(I)cc(I)c(C(=O)O)c1I)Nc1c(I)cc(I)c(C(=O)O)c1I
inactive: Potency [1] | Potency [2] | Potency [3] | Potency [4] | Potency [5] | outcome [6] | outcome [7] | outcome [8] | outcome [20] | Potency [9] | outcome [10] | outcome [11] | outcome [12] | outcome [13] | Potency [14] | outcome [17] | outcome [18]

O=C=NCC1CCCC(CN=C=O)C1 (stereo unspecified)
inactive: Potency [1] | Potency [2] | Potency [3] | Potency [4] | Potency [5] | outcome [6] | outcome [7] | outcome [8] | Potency [9] | outcome [10] | outcome [11] | outcome [12] | outcome [13] | Potency [14] | Potency [15] | outcome [17] | outcome [18]

CC(C)C1OCCN1CCOC(=O)NCCCCCCNC(=O)OCCN1CCOC1C(C)C (stereo unspecified)
inactive: Potency [1] | Potency [2] | Potency [3] | Potency [4] | Potency [5] | outcome [6] | outcome [7] | Potency [19] | outcome [8] | outcome [10] | outcome [12] | outcome [13] | Potency [14] | outcome [17] | outcome [18]

O=C(O)c1cc2ccccc2nc1C(=O)O
inactive: Potency [1] | Potency [2] | Potency [3] | Potency [4] | Potency [5] | outcome [6] | outcome [7] | outcome [8] | Potency [9] | outcome [10] | outcome [11] | outcome [12] | outcome [13] | Potency [14] | Potency [15] | Potency [16] | outcome [17] | outcome [18]

C=CC(=O)OCC1CCCO1 (stereo unspecified)
inactive: Potency [1] | Potency [2] | Potency [3] | Potency [4] | Potency [5] | outcome [6] | outcome [7] | outcome [8] | Potency [9] | outcome [10] | outcome [11] | outcome [12] | outcome [13] | Potency [14] | Potency [15] | Potency [16] | outcome [17] | outcome [18]

CN(C)CCCO[C@@H]1[C@H]2OC(C)(C)O[C@H]2O[C@@H]1C(O)CO (stereo partly specified)
inactive: Potency [1] | Potency [2] | Potency [3] | Potency [4] | Potency [5] | outcome [6] | outcome [7] | outcome [8] | outcome [20] | Potency [9] | outcome [10] | outcome [11] | outcome [12] | outcome [13] | Potency [14] | outcome [17] | outcome [18]

O=C1OCCO1
inactive: Potency [1] | Potency [2] | Potency [3] | Potency [4] | Potency [5] | outcome [6] | outcome [7] | outcome [8] | Potency [9] | outcome [10] | outcome [11] | outcome [12] | outcome [13] | Potency [14] | outcome [17] | outcome [18]

CCO
inactive: Potency [1] | Potency [2] | Potency [3] | Potency [4] | Potency [5] | outcome [6] | outcome [7] | Potency [19] | outcome [8] | Potency [9] | outcome [10] | outcome [11] | outcome [12] | outcome [13] | Potency [14] | Potency [15] | Potency [16] | outcome [17] | outcome [18]

CCCCCC(C)O (stereo unspecified)
inactive: Potency [1] | Potency [2] | Potency [3] | Potency [4] | Potency [5] | outcome [6] | outcome [7] | outcome [8] | Potency [9] | outcome [10] | outcome [11] | outcome [12] | outcome [13] | Potency [14] | outcome [17] | outcome [18]
